The target of experiment [1] is Estrogen receptor (Homo sapiens) (UniProt P03372). Briefly: OT_ERa_GFPERaERE_0120: Odyssey Thera (OT) 2-hour HeLa Transcription Induction Assay for Estrogen Receptor (AID 2283382; active means hit-call score of the fitted dose curve at least 0.9, where 1 is the maximum). In outline:
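Measures ESR1 pathway reporter gain-of-signal in HeLa cells after a 2-hour treatment, detected as fluorescent protein induction by microscopy, DMSO as baseline.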

For experiment [2], the target named is Bile acid receptor (Homo sapiens) (UniProt Q96RI1). Briefly: OT_FXR_FXRSRC1_0480: Odyssey Thera (OT) 8-hour HEK293T Protein-Complementation Assay for Farnesoid X receptor/SRC-1 Co-activator (AID 2283383; active means hit-call score of the fitted dose curve at least 0.9, where 1 is the maximum). In outline: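 Co-activator recruitment to FXR was measured in living HEK293T cells, where interaction of the two fused partners restored an active fluorescent reporter. Signal gain after 8 h treatment was referenced to DMSO.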
Sequence of Bile acid receptor (Homo sapiens) (Q96RI1 whole entry, looked up, the tested form may be a part): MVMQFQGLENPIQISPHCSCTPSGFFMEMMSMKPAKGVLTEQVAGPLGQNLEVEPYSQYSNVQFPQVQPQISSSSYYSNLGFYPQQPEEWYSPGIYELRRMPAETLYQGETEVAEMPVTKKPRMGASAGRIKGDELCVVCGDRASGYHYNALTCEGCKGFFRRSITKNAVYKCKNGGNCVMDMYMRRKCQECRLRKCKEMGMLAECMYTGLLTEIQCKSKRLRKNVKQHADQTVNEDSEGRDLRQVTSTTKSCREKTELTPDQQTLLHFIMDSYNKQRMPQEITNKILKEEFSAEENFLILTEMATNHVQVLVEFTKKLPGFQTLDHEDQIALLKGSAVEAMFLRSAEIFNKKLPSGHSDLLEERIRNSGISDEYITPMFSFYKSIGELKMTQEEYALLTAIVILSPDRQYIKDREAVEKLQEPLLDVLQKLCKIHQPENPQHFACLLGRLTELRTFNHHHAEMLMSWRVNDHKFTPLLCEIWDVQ

Experiment [3] has the same target. Briefly: OT_FXR_FXRSRC1_1440: Odyssey Thera (OT) 24-hour HEK293T Protein-Complementation Assay for Farnesoid X receptor/SRC-1 Co-activator (AID 2283384; active means hit-call score of the fitted dose curve at least 0.9, where 1 is the maximum). In a few lines:
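Cell-based binding reporter: interaction of FXR with SRC-1 brings reporter fragments together, giving a fluorescence signal read 24 h after dosing of HEK293T cells.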

The target in experiment [4] is Peroxisome proliferator-activated receptor gamma (Homo sapiens) (UniProt P37231). Briefly: OT_PPARg_PPARgSRC1_0480: Odyssey Thera (OT) 8-hour Protein-Complementation Assay for Peroxisome Proliferator-activated Receptor Gamma / SRC-1 Co-activator (AID 2283387; active means hit-call score of the fitted dose curve at least 0.9, where 1 is the maximum;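 further: nuclear to cytoplasmic split Venus YFP fluorescence ratio reporting PPARg SRC-1 interaction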). In a few lines: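 HEK293T transiently transfected with PPARg and SRC-1 fused to Venus YFP fragments, compounds 8 h at 37C. Fixed, Draq5-stained cells imaged; nuclear/cytoplasmic 488 nm fluorescence ratio over at least 350 cells per image; gain fitted versus DMSO.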
Sequence of Peroxisome proliferator-activated receptor gamma (Homo sapiens) (P37231 whole entry, looked up, the tested form may be a part): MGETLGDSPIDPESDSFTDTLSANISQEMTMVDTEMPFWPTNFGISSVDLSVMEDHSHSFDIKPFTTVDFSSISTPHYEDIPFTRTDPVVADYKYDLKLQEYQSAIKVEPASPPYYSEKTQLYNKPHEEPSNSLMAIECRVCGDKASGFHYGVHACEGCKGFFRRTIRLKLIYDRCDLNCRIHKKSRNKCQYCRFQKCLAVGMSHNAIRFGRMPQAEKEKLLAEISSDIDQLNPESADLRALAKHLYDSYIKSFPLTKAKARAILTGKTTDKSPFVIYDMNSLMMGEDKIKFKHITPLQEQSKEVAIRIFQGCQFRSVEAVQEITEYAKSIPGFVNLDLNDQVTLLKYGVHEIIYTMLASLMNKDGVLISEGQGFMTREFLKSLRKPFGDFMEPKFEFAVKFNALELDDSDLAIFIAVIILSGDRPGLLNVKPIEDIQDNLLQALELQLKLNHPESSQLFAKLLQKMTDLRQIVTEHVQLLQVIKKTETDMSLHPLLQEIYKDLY

For experiment [5] the target is unchanged. Briefly: OT_PPARg_PPARgSRC1_1440: Odyssey Thera (OT) 24-hour Protein-Complementation Assay for Peroxisome Proliferator-activated Receptor Gamma/ SRC-1 Co-activator (AID 2283388; active means hit-call score of the fitted dose curve at least 0.9, where 1 is the maximum). In a few lines:
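Protein-fragment complementation between PPARg and coactivator SRC-1 was measured by fluorescence imaging in transiently transfected HEK293T cells after 24 h treatment. Signal was quantified as N/C ratio in the 488 nm channel, with DMSO as negative control.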

Read-out in experiment [6]: Tumor necrosis factor receptor superfamily member 6 (Homo sapiens) (UniProt P25445)
Briefly: LTEA_HepaRG_FAS: Life Technologies and Expression Analysis (LTEA) Assay for Fas cell surface death receptor (FAS) using HepaRG (AID 2283447). To be noted: mRNA level, 48 h; actives raise or lower the signal. In outline:
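Differentiated human HepaRG cells, pre-cultured 48 h, were exposed in duplicate for 48 h to 8-point half-log concentrations (top 100 uM, 0.5% DMSO) in serum-free induction medium; FAS mRNA measured by qRT-PCR, normalized to ACTB/GAPDH/POLR2A, bidirectional fit versus DMSO.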

Read-out in experiment [7]: Fatty acid synthase (Homo sapiens) (UniProt P49327)
Briefly: LTEA_HepaRG_FASN: Life Technologies and Expression Analysis (LTEA) Assay for Fatty Acid Synthase (FASN) using HepaRG (AID 2283448). To be noted: mRNA level, 48 h; actives raise or lower the signal. In outline:
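Transcript-level assay: HepaRG liver cells are treated for 48 h across an eight-point range topping at 100 uM, and FASN mRNA, normalized to three housekeeping genes, is compared with DMSO controls in both directions.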

Read-out in experiment [8]: Cyclin D2 (CCND2), CCND2 (gene 894)
Briefly: LTEA_HepaRG_CCND2: Life Technologies and Expression Analysis (LTEA) Assay for Cyclin D2 (CCND2) using HepaRG (AID 2283449).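 Further: CCND2 transcript measured by TaqMan qRT-PCR and normalised to three housekeeping genes.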 To be noted: mRNA level, 48 h; actives raise or lower the signal. In a few lines: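 Differentiated human HepaRG cells were exposed for 48 h in serum-free induction medium to eight half-log concentrations topping at 100 uM (0.5% DMSO vehicle). CCND2 mRNA was quantified by TaqMan qRT-PCR, normalised to ACTB, GAPDH and POLR2A, and fitted bidirectionally against DMSO.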

Read-out in experiment [9]: Cyclin Dependent Kinase Inhibitor 1A (CDKN1A), CDKN1A (gene 1026)
Briefly: LTEA_HepaRG_CDKN1A: Life Technologies and Expression Analysis (LTEA) Assay for Cyclin Dependent Kinase Inhibitor 1A (CDKN1A) using HepaRG (AID 2283450). To be noted: mRNA level, 48 h; actives raise or lower the signal. In a few lines:
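Read-out is CDKN1A mRNA by TaqMan qRT-PCR, normalized to three housekeeping genes and fitted in both directions against the DMSO baseline. Human HepaRG cells were treated 48 h with test chemicals up to 100 uM in half-log steps, 0.5% DMSO.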

Read-out in experiment [10]: Cyclin D1 (CCND1), CCND1 (gene 595)
Briefly: LTEA_HepaRG_CCND1: Life Technologies and Expression Analysis (LTEA) Assay for Cyclin D1 (CCND1) using HepaRG (AID 2283451). Conditions: mRNA level, 48 h; actives raise or lower the signal. In a few lines:
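HepaRG plated 48 h, medium switched to serum-free induction medium, chemicals added in duplicate (top 100 uM, half-log steps, 0.5% DMSO) for 48 h, cells lysed, RNA measured by TaqMan qRT-PCR.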

Experiment [11] can be described thus: CEETOX_H295R_11DCORT: CeeTox H295R High-throughput Steroidogenesis Assay for 11-Deoxycortisol (11DCORT) (AID 2283432).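 On AC50: 11-deoxycortisol secreted into the medium measured by LC-MS/MS.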 To be noted: actives raise or lower the signal. In outline:
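H295R cells prestimulated 48 h with 10 uM forskolin, then exposed 48 h to chemical in 0.1% DMSO. 11-Deoxycortisol in medium quantified by HPLC-MS/MS after MTBE extraction; bidirectional fit versus DMSO. MTT viability read in same wells.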

A short description of experiment [12]: CEETOX_H295R_OHPREG: CeeTox H295R High-throughput Steroidogenesis Assay for OH-Pregnenolone (OHPREG) (AID 2283434). To be noted: actives raise or lower the signal. In a few lines: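 Human adrenal H295R cells were prestimulated 48 h with 10 uM forskolin, then exposed 48 h to chemical in 0.1% DMSO. Medium 17alpha-hydroxypregnenolone was quantified by HPLC-MS/MS after MTBE extraction; bidirectional fitting versus DMSO baseline.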

The nature of experiment [13]: CEETOX_H295R_OHPROG: CeeTox H295R High-throughput Steroidogenesis Assay for OH-Progesterone (OHPROG) (AID 2283435).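 On AC50: 17alpha-hydroxyprogesterone secreted into medium measured by HPLC-MS/MS.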 To be noted: actives raise or lower the signal. In outline:
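Secreted 17alpha-hydroxyprogesterone is read by tandem MS from media of forskolin-primed H295R cells dosed with chemical for 48 h. Activity is fitted in both directions against DMSO baseline; cytotoxic concentrations are re-tested diluted.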

A short description of experiment [14]: CEETOX_H295R_CORTIC: CeeTox H295R High-throughput Steroidogenesis Assay for Corticosterone (CORTIC) (AID 2283437).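 Further: corticosterone secreted into medium quantified by mass spectrometry.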 To be noted: actives raise or lower the signal. In a few lines:
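H295R cells were prestimulated 48 h with 10 uM forskolin, then exposed 48 h to test chemical in 0.1% DMSO. Medium corticosterone was MTBE-extracted and quantified by HPLC-MS/MS; bidirectional fit versus DMSO baseline.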

A short description of experiment [15]: CEETOX_H295R_CORTISOL: CeeTox H295R High-throughput Steroidogenesis Assay for Cortisol (AID 2283438).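 Further: cortisol secreted into medium quantified by LC-MS/MS.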 Conditions: actives raise or lower the signal. In outline:
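Human adrenocortical H295R cells (passage ≤10) received test chemicals for 48 h after forskolin priming. Secreted cortisol was measured by LC-MS/MS.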

A short description of experiment [16]: CEETOX_H295R_DOC: CeeTox H295R High-throughput Steroidogenesis Assay for DOC (AID 2283439). To be noted: actives raise or lower the signal. In outline:
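Secreted DOC was quantified from H295R media by HPLC-MS/MS after 48 h chemical exposure following 48 h forskolin (10 uM) prestimulation. Values were fitted in both directions relative to DMSO, the negative control and baseline.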

Experiment [17] can be described thus: CEETOX_H295R_PROG: CeeTox H295R High-throughput Steroidogenesis Assay for Progesterone (PROG) (AID 2283442).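 On AC50: human H295R adrenal cells primed with 10 µM forskolin before dosing; progesterone secreted into medium by H295R cells measured by HPLC-MS/MS.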 To be noted: actives raise or lower the signal. In a few lines:
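Steps: seed H295R cells and let them adhere overnight; prime 48 h with 10 uM forskolin; dose with compound in DMSO at 0.1% final for 48 h; extract medium steroids with MTBE; measure progesterone by LC-MS/MS. MTT viability was run in the same wells.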

Experiment [18] in a line: CEETOX_H295R_ANDR: CeeTox H295R High-throughput Steroidogenesis Assay for Androstenedione (ANDR) (AID 2283436). To be noted: actives raise or lower the signal. In a few lines:
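H295R human adrenal cells (passages ≤10) were exposed to test chemicals for 48 h; androstenedione in medium was MTBE-extracted and quantified by HPLC-MS/MS against a 7-point standard curve. Bidirectional fitting used DMSO as baseline.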

Experiment [19] can be described thus: CEETOX_H295R_ESTRADIOL: CeeTox H295R High-throughput Steroidogenesis Assay for Estradiol (AID 2283440).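 Further: estradiol secreted into medium quantified by LC-MS/MS after dansyl derivatisation.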 Conditions: actives raise or lower the signal. In outline: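 Estradiol secreted into the medium was measured by tandem mass spectrometry after liquid-liquid extraction and dansylation. Human H295R cells had been forskolin-primed (10 uM, 48 h) before a 48 h chemical exposure with 0.1% DMSO.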

Experiment [20] in a line: CEETOX_H295R_ESTRONE: CeeTox H295R High-throughput Steroidogenesis Assay for Estrone (AID 2283441).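 Further: estrone secreted into medium measured by LC-MS/MS after dansyl derivatization.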 Conditions: actives raise or lower the signal. In outline: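 H295R cells; 48 h forskolin (10 uM) prestimulation; 48 h compound exposure, 0.1% DMSO final. Medium estrone: MTBE extraction, dansyl derivatization, HPLC-MS/MS. Bidirectional fit vs DMSO.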

SMILES strings stand for the structures. Results filed as inconclusive are left out. The source made the active and inactive calls. How the source made its calls, unless noted: active means hit-call score of the fitted dose curve at least 0.9, where 1 is the maximum; inactive means score below 0.9.

The AC50 is the concentration at which the activity in the assay is half-maximal.

Sequence of Estrogen receptor (Homo sapiens) (P03372 whole entry, looked up): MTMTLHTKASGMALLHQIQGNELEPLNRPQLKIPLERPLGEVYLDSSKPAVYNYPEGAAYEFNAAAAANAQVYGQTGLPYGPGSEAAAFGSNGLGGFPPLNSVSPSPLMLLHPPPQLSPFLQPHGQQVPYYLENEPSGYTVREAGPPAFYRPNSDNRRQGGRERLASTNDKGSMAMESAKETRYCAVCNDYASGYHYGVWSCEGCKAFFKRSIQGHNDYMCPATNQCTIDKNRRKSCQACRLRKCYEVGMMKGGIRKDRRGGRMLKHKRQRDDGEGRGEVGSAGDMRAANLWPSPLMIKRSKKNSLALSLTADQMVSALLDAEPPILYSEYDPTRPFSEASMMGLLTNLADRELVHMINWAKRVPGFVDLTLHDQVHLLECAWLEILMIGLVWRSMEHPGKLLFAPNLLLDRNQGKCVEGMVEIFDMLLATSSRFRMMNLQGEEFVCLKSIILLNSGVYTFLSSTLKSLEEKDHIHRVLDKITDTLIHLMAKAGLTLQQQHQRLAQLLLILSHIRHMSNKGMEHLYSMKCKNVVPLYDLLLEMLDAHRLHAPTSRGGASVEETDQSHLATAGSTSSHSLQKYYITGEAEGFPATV
Sequence of Fatty acid synthase (Homo sapiens) (P49327 whole entry, looked up): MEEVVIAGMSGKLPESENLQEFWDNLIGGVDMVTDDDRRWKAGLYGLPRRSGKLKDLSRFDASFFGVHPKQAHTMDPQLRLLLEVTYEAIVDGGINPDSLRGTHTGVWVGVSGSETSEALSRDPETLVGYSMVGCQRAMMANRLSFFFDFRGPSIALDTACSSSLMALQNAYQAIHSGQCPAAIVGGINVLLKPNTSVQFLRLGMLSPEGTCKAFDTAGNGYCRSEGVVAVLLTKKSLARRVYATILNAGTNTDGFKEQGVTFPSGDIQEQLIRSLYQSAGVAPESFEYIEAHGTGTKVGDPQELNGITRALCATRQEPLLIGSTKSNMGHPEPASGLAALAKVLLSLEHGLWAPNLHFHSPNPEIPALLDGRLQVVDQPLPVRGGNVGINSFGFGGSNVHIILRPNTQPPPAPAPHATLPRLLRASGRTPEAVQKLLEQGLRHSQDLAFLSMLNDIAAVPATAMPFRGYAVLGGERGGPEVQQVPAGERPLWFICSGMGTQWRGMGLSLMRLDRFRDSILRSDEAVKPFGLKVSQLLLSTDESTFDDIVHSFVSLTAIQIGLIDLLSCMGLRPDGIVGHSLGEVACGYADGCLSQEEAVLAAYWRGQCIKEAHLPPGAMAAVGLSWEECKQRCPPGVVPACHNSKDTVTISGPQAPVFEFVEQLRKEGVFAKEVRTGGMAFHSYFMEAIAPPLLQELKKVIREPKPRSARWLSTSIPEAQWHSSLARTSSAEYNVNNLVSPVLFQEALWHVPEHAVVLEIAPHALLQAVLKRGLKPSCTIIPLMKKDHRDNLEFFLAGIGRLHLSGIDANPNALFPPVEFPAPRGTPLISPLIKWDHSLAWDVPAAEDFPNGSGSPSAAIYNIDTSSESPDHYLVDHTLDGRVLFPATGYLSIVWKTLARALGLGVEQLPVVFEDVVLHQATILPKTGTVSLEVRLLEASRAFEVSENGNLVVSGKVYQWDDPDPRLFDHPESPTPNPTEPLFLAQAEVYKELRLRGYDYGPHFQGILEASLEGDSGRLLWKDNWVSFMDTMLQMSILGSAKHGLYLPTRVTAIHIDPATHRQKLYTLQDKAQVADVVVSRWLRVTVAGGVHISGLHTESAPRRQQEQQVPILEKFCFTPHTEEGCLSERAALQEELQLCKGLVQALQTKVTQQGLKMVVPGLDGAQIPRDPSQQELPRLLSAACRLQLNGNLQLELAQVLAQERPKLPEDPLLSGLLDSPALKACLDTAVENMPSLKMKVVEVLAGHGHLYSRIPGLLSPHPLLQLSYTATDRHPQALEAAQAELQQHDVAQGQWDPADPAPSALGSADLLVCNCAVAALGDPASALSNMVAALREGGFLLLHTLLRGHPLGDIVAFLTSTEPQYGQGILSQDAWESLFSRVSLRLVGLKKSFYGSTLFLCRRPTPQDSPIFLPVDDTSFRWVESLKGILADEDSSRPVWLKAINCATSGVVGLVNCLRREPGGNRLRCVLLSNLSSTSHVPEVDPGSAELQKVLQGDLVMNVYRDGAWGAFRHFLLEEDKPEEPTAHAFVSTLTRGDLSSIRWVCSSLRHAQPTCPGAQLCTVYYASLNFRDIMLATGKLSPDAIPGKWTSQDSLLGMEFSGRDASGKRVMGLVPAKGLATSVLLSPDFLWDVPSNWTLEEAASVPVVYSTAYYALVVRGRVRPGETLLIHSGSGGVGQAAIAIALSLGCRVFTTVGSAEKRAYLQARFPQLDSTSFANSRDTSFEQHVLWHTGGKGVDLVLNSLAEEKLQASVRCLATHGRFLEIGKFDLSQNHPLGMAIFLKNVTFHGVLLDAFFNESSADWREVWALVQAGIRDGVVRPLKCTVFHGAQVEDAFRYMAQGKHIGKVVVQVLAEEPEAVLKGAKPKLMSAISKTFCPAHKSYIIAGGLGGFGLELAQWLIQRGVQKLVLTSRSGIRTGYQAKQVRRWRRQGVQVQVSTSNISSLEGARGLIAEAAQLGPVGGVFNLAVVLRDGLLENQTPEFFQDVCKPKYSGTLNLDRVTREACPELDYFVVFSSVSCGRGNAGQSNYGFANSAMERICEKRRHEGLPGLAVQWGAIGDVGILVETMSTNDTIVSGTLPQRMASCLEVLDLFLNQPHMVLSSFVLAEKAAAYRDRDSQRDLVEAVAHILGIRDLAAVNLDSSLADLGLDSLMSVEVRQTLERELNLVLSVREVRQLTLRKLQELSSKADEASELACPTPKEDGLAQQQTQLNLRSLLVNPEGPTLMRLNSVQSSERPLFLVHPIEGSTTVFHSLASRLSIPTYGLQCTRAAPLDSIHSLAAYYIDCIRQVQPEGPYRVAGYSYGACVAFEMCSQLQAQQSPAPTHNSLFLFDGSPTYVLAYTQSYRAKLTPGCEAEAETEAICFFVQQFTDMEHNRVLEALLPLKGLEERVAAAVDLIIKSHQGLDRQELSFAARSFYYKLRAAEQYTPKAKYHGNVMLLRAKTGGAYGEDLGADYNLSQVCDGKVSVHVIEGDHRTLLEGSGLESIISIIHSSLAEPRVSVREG

For `Cc1[nH]c(=O)n(C(C)(C)C)c(=O)c1Cl`, the call in experiment [1], in [2], in experiment [3], in [4], in experiment [5] and in experiment [6] was inactive. For the same compound, the call in experiment [8], in [9] and in experiment [10] was inactive. For the same compound, the AC50 in experiment [7] is 68.9 µM (active).

Regarding `CCN(CC)C(=O)SCc1ccc(Cl)cc1`, the outcome in experiment [1], in [3], in experiment [4], in experiment [5], in [13] and in experiment [14] was inactive. Moreover, the call in experiment [15], in experiment [17], in [6], in experiment [7], in experiment [9] and in [10] was inactive. Also, the AC50 was 40 µM (active) in experiment [2], 24.6 µM (active) in experiment [11], 19.3 µM (active) in [12] and 22.6 µM (active) in [16].

Consider `CCCN(CCC)c1c([N+](=O)[O-])cc(C(F)(F)F)cc1[N+](=O)[O-]`, for which the compound was called inactive in experiment [1], in experiment [3], in [4], in experiment [5], in [12] and in [13]. Further, the compound was classed as inactive in experiment [18], in experiment [17], in [6], in experiment [7], in [8] and in experiment [9]. The call in experiment [10] was inactive. In experiment [2], the AC50 was 30.7 µM (active).

Turning to `O=C1c2ccccc2C(=O)N1SC(Cl)(Cl)Cl`, the compound was classed as inactive in experiment [1], in experiment [3], in [4], in [5], in [12] and in experiment [13]. For the same compound, the result in experiment [19], in experiment [20], in [17], in experiment [6], in experiment [7] and in experiment [8] was inactive. Also, the compound was classed as inactive in experiment [9] and in [10].

For the compound `COc1nn(CSP(=S)(OC)OC)c(=O)s1`, the compound was classed as inactive in experiment [1], in experiment [2], in experiment [3], in [4], in experiment [5] and in experiment [11]. Moreover, the compound was classed as inactive in experiment [12], in [15], in experiment [6], in [7], in [8] and in experiment [9]. Further, the call in [10] was inactive. For the same compound, the AC50 is 13.6 µM (active) in experiment [13]; 33.1 µM (active) in [14]; 40.2 µM (active) in experiment [16]; 11.5 µM (active) in experiment [19]; 21.4 µM (active) in experiment [20]; 38.2 µM (active) in experiment [17].
